Structures can show the parent of a compound that is named as a salt. ± gives the standard error. Screen size: about 1,300 compounds; about 130 (10%) showed an effect of 50% or more. Only a selection was taken, and strong results are over-represented in it overall.
Tested on: Trichoderma virens ATCC 9645
Test: growth yield (OD600) with compound + IPBC relative to untreated control; higher = less growth inhibition
Conditions: compound concentration: 100 uM, IPBC concentration: 200 ng/ml
In short: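 A biocide at 200 ng ml^−1 was co-applied to some wells, and library compounds were present in all test wells at 100 μM final. The wells held 100 μl of Trichoderma virens ATCC 9645 spores at 15,000 spores ml^−1 in potato dextrose broth, grown at 30 °C in 96-well plates, with OD600 read at 40 h and 72 h. Results are relative growth against the control without either agent, averaged across duplicate screens.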

Row | SMILES | growth yield (40 h) [%] | growth yield (72 h) [%]
1 | Oc1c(Cl)cc(Cl)c(Cl)c1Cc1c(O)c(Cl)cc(Cl)c1Cl [Hexachlorophene] + CCCCNC(=O)OCC#CI [3-iodo-2-propynyl butylcarbamate (IPBC)] | 19.4 ± 4.8 | 80.2 ± 2.6
2 | CCC1(c2cccc(O)c2)CCCCN(C)C1 (stereo not drawn) [Meptazinol hydrochloride] + CCCCNC(=O)OCC#CI [3-iodo-2-propynyl butylcarbamate (IPBC)] | 89.7 ± 3.6 | 92.5 ± 2.7
3 | CCOC(=O)[C@@](C)(N)Cc1ccc(O)c(O)c1 [Methyldopate hydrochloride] + CCCCNC(=O)OCC#CI [3-iodo-2-propynyl butylcarbamate (IPBC)] | 110 ± 6 | 106 ± 6.2
4 | O=C(Nc1ccccc1)OCC(CN1CCCCC1)OC(=O)Nc1ccccc1 (stereo not drawn) [Diperodon hydrochloride] + CCCCNC(=O)OCC#CI [3-iodo-2-propynyl butylcarbamate (IPBC)] | 77.4 ± 4.3 | 96.9 ± 1.7
5 | C#CCN(C)Cc1ccccc1 [Pargyline hydrochloride] + CCCCNC(=O)OCC#CI [3-iodo-2-propynyl butylcarbamate (IPBC)] | 89.3 ± 4.5 | 95.5 ± 2.4
6 | C[C@]12CC[C@@H]3c4ccc(OS(=O)(=O)O)cc4CC[C@H]3[C@@H]1CCC2=O [Estropipate] + CCCCNC(=O)OCC#CI [3-iodo-2-propynyl butylcarbamate (IPBC)] | 87 ± 1.6 | 89.7 ± 2
7 | CC(=O)OCC(=O)[C@@]1(O)CC[C@H]2[C@@H]3CCC4=CC(=O)C=C[C@]4(C)[C@@]3(F)[C@@H](O)C[C@@]21C [Isoflupredone acetate] + CCCCNC(=O)OCC#CI [3-iodo-2-propynyl butylcarbamate (IPBC)] | 87.8 ± 2.1 | 91.7 ± 1.1
8 | CN(C)CCOC1=Cc2ccccc2Sc2ccc(Cl)cc21 [Zotepine] + CCCCNC(=O)OCC#CI [3-iodo-2-propynyl butylcarbamate (IPBC)] | 38.6 ± 0.16 | 97.7
9 | O=C(O)COC(=O)Cc1ccccc1Nc1c(Cl)cccc1Cl [Aceclofenac] + CCCCNC(=O)OCC#CI [3-iodo-2-propynyl butylcarbamate (IPBC)] | 79.9 ± 0.48 | 95.9 ± 1.7
10 | O=c1[nH]c2ccccc2n1CCCN1CCC(n2c(=O)[nH]c3cc(Cl)ccc32)CC1 [Domperidone] + CCCCNC(=O)OCC#CI [3-iodo-2-propynyl butylcarbamate (IPBC)] | 63.5 ± 2.9 | 91.8 ± 2.4
11 | O=C(O)c1cn(-c2ccc(F)cc2)c2cc(N3CCNCC3)c(F)cc2c1=O [Sarafloxacin] + CCCCNC(=O)OCC#CI [3-iodo-2-propynyl butylcarbamate (IPBC)] | 81.2 ± 6.8 | 98.2 ± 5.5
12 | c1ccc2c(CC3=NCCN3)cccc2c1 [Naphazoline hydrochloride] + CCCCNC(=O)OCC#CI [3-iodo-2-propynyl butylcarbamate (IPBC)] | 87 ± 1.9 | 91.9
13 | CN(Cc1ccc(C(C)(C)C)cc1)Cc1cccc2ccccc12 [Butenafine Hydrochloride] + CCCCNC(=O)OCC#CI [3-iodo-2-propynyl butylcarbamate (IPBC)] | 4.13 | 2.73
14 | CN(C)CCCOc1nn(Cc2ccccc2)c2ccccc12 [Benzydamine hydrochloride] + CCCCNC(=O)OCC#CI [3-iodo-2-propynyl butylcarbamate (IPBC)] | 65.8 ± 2.2 | 88.4 ± 2.2
15 | O=C1NCCN1CCN1CCC(c2cn(-c3ccc(F)cc3)c3ccc(Cl)cc23)CC1 [Sertindole] + CCCCNC(=O)OCC#CI [3-iodo-2-propynyl butylcarbamate (IPBC)] | 5.24 ± 0.79 | 3.46 ± 0.1
16 | CC(C)CC(=O)N[C@H](C(=O)N[C@H](C(=O)N[C@@H](CC(C)C)[C@@H](O)CC(=O)N[C@@H](C)C(=O)N[C@@H](CC(C)C)[C@@H](O)CC(=O)O)C(C)C)C(C)C [Pepstatin A] + CCCCNC(=O)OCC#CI [3-iodo-2-propynyl butylcarbamate (IPBC)] | 96.4 ± 11 | 103 ± 6.7
17 | COc1ccccc1Oc1c(NS(=O)(=O)c2ccc(C(C)(C)C)cc2)nc(-c2ncccn2)nc1OCCO [Bosentan] + CCCCNC(=O)OCC#CI [3-iodo-2-propynyl butylcarbamate (IPBC)] | 117 ± 2.4 | 114 ± 5.8
18 | CN(C)CC/C=C1\c2ccccc2CSc2ccccc21 [Dosulepin hydrochloride] + CCCCNC(=O)OCC#CI [3-iodo-2-propynyl butylcarbamate (IPBC)] | 77.5 | 99 ± 1.1
19 | CC12CC3CC(C)(C1)CC(N)(C3)C2 [Memantine Hydrochloride] + CCCCNC(=O)OCC#CI [3-iodo-2-propynyl butylcarbamate (IPBC)] | 109 ± 3 | 108 ± 4.2
20 | O=C(CCCCCCC(=O)Nc1ccccc1)NO [Vorinostat] + CCCCNC(=O)OCC#CI [3-iodo-2-propynyl butylcarbamate (IPBC)] | 107 ± 9.5 | 99.5 ± 3.9

Row | SMILES | growth yield (40 h) [%] | growth yield (72 h) [%]
21 | OCCN1CCN(CC/C=C2/c3ccccc3Sc3ccc(Cl)cc32)CC1 [Zuclopenthixol dihydrochloride] + CCCCNC(=O)OCC#CI [3-iodo-2-propynyl butylcarbamate (IPBC)] | 4.92 ± 0.16 | 3.57 ± 0.21
22 | COC(=O)Nc1nc2cc(C(=O)c3cccs3)ccc2[nH]1 [Nocodazole] + CCCCNC(=O)OCC#CI [3-iodo-2-propynyl butylcarbamate (IPBC)] | 107 ± 2.9 | 109 ± 1.1
23 | CC(C)C(=O)OCC(=O)[C@@]12O[C@H](C3CCCCC3)O[C@@H]1C[C@H]1[C@@H]3CCC4=CC(=O)C=C[C@]4(C)[C@H]3[C@@H](O)C[C@@]12C [Ciclesonide] + CCCCNC(=O)OCC#CI [3-iodo-2-propynyl butylcarbamate (IPBC)] | 107 ± 6.8 | 103 ± 5.8
24 | O=C(O)Cc1ccccc1Nc1c(Cl)cccc1Cl [Diclofenac sodium] + CCCCNC(=O)OCC#CI [3-iodo-2-propynyl butylcarbamate (IPBC)] | 44.79 ± 0.32 | 74.7 ± 1.5
25 | Clc1ccc2c(c1)C(N1CCNCC1)=Nc1ccccc1O2 [Amoxapine] + CCCCNC(=O)OCC#CI [3-iodo-2-propynyl butylcarbamate (IPBC)] | 81.3 ± 6 | 99.9 ± 7
26 | CC(=O)Nc1ccc(O)cc1 [Acetaminophen] + CCCCNC(=O)OCC#CI [3-iodo-2-propynyl butylcarbamate (IPBC)] | 105 ± 20 | 103 ± 14
27 | Cc1ccc(Cl)c(Nc2ccccc2C(=O)O)c1Cl [Meclofenamic acid sodium salt monohydrate] + CCCCNC(=O)OCC#CI [3-iodo-2-propynyl butylcarbamate (IPBC)] | 71.3 ± 1.4 | 85.3 ± 1.8
28 | CN(C/C=C/C#CC(C)(C)C)Cc1cccc2ccccc12 [Terbinafine] + CCCCNC(=O)OCC#CI [3-iodo-2-propynyl butylcarbamate (IPBC)] | 3.18 ± 0.64 | 2.94 ± 0.42
29 | CN[C@@H]1[C@H](O[C@H]2[C@H](O[C@H]3[C@H](O)[C@@H](O)[C@H](N=C(N)N)[C@@H](O)[C@@H]3N=C(N)N)O[C@@H](C)[C@]2(O)C=O)O[C@@H](CO)[C@H](O)[C@H]1O [Streptomycin sulfate] + CCCCNC(=O)OCC#CI [3-iodo-2-propynyl butylcarbamate (IPBC)] | 101 ± 3.8 | 99.9 ± 1.1
30 | OC(CCN1CCCCC1)(c1ccccc1)C1CCCCC1 (stereo not drawn) [Trihexyphenidyl-D,L Hydrochloride] + CCCCNC(=O)OCC#CI [3-iodo-2-propynyl butylcarbamate (IPBC)] | 101 ± 16 | 102 ± 8.6
31 | COc1cc2nc(N3CCN(C(=O)c4ccco4)CC3)nc(N)c2cc1OC [Prazosin hydrochloride] + CCCCNC(=O)OCC#CI [3-iodo-2-propynyl butylcarbamate (IPBC)] | 84.82 ± 0.32 | 92.6 ± 1.1
32 | CC(=O)N[C@@H](CC(C)C)C(=O)O [N-Acetyl-L-leucine] + CCCCNC(=O)OCC#CI [3-iodo-2-propynyl butylcarbamate (IPBC)] | 86.57 ± 0.16 | 93.8 ± 2.3
33 | CC(C)[N+](C)(CCOC(=O)C1c2ccccc2Oc2ccccc21)C(C)C [Propantheline bromide] + CCCCNC(=O)OCC#CI [3-iodo-2-propynyl butylcarbamate (IPBC)] | 78.8 ± 3.2 | 89.1 ± 3.6
34 | CN(C/C=C/c1ccccc1)Cc1cccc2ccccc12 [Naftifine hydrochloride] + CCCCNC(=O)OCC#CI [3-iodo-2-propynyl butylcarbamate (IPBC)] | 13.2 ± 3 | 50 ± 2.2
35 | CN(C)CCC=C1c2ccccc2C=Cc2ccccc21 [Cyclobenzaprine hydrochloride] + CCCCNC(=O)OCC#CI [3-iodo-2-propynyl butylcarbamate (IPBC)] | 65.1 | 88.41 ± 0.73
36 | OCCOCCN1CCN(C2=Nc3ccccc3Sc3ccccc32)CC1 [Quetiapine hemifumarate] + CCCCNC(=O)OCC#CI [3-iodo-2-propynyl butylcarbamate (IPBC)] | 72.75 ± 0.64 | 85.7 ± 3.2
37 | CCNCC(O)c1cccc(O)c1 (stereo not drawn) [Etilefrine hydrochloride] + CCCCNC(=O)OCC#CI [3-iodo-2-propynyl butylcarbamate (IPBC)] | 96.9 ± 3.5 | 98.1 ± 2.4
38 | CN(C)CC/C=C1/c2ccccc2Sc2ccc(Cl)cc21 [Chlorprothixene hydrochloride] + CCCCNC(=O)OCC#CI [3-iodo-2-propynyl butylcarbamate (IPBC)] | 24.5 ± 7.9 | 83.6 ± 8.9
39 | CN(C)CCOC(c1ccc(Cl)cc1)c1ccccn1 (stereo not drawn) [Carbinoxamine maleate salt] + CCCCNC(=O)OCC#CI [3-iodo-2-propynyl butylcarbamate (IPBC)] | 103 ± 9.4 | 102 ± 4.9

— the supplement of paper PMC8007513
